About 79,000 compounds went through this panel and 15% of them were active in at least one assay; those are over-represented in the sample as a whole. Active and inactive are the calls of the source. No stated cut-off is given here; in the data, active means growth inhibition above about 70%; inactive means the rest.

In PubChem BioAssay (NCI) one finds growth inhibition data, which are given here for 23 molecules.

The test in a line: NCI Yeast Anticancer Drug Screen. Data for the mec2-1 strain (AID 157). Conditions: S. cerevisiae mec2-1 strain, at 50.0 µM, stronger effect = higher value. In outline:
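Growth inhibition is read against vehicle-treated controls after compound exposure of the mec2-1 yeast strain, which is defective in DNA damage repair or cell cycle control.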
Consider `CCc1nc(N)nc(N)c1-c1ccc(Cl)c([N+](=O)[O-])c1`, for which the growth inhibition is 4.95% (inactive). The same measure for `COc1ccc(C2CC(c3cc(C)ccc3O)=NC(N)=N2)cc1` (stereo not drawn): 12.8% (inactive); for `CCOC(=O)Cc1csc2[n+]1C(=O)/C(=C/c1cccc(OC)c1O)S2`: 9.8% (inactive); for `COc1ccc(CCN2C(=O)C(=O)N(c3ccc([N+](=O)[O-])cc3)C2=O)cc1OC`: 1.45% (inactive). Consider `CC1(c2cccc[n+]2Cc2ccccc2S(=O)(=O)[O-])OCCO1`, for which the growth inhibition is -3.6% (inactive). For the molecule `O=c1[nH]nc(SCc2ccccc2)c(=O)n1C(c1ccccc1)c1ccccc1`, the growth inhibition was 12.4% (inactive).

Take `COc1cc(C(=O)O)ccc1OC(C)=O`: the growth inhibition was -20.1% (inactive).

Turning to `O=C1C=C(c2ccccc2)C(O)(c2ccccc2)/C1=C/C=C/c1ccccc1` (stereo not drawn), the growth inhibition was -14.1% (inactive). The same measure for `Cc1onc(-c2c(F)cccc2Cl)c1C(=O)Nc1cc2cc([N+](=O)[O-])ccc2oc1=O`: -13.7% (inactive). As for `C=CCSc1nc2ccc(NCn3c(=S)sc4ccccc43)cc2s1`, the figure is 65.2% (inactive); as for `Nc1nc(Cl)nc(Nc2ccc(-c3cc4ccc(-c5ncc[nH]5)cc4[nH]3)cc2)n1`, 45.5% (inactive). As for `CC(Br)C1=CC(c2ccccc2)(c2ccccc2)c2ccccc21` (stereo not drawn), the figure is 98% (active). On to `COc1cccc(NC(=S)NC(=O)c2ccccc2)c1`, for which the growth inhibition was 60.8% (inactive).

As to `Cc1ccc(C(=O)N2CCCCC2)cc1N=NN(C)C`, the growth inhibition was -25.5% (inactive). As for `COC(=O)CC1(C(=O)OC)OC(=O)c2ccccc2N1C` (stereo not drawn), the figure is 12% (inactive). The same measure for `COc1cc(O)c(Cc2ccccc2O)c(O)c1C(=O)CCc1ccccc1`: -34.5% (inactive). As for `Cc1ccccc1-c1nc2c([nH]1)c(=O)n(C)c(=O)n2C`, the figure is -2.2% (inactive).

With `ClC(c1ccccc1)c1cccc2ccccc12` (stereo not drawn), the growth inhibition was -2.45% (inactive).

Regarding `O=S1(=O)OC(c2ccc(O)cc2)(c2ccc(O)cc2)c2ccccc21`, the growth inhibition was -25.9% (inactive). Turning to `CCCSS[C@H]1NC(=O)[C@H]1NC(=O)COc1ccccc1`, the growth inhibition is 8.5% (inactive). `Cc1cc(N(CCC#N)CCC#N)ccc1N=Nc1ccccc1[N+](=O)[O-]`: the growth inhibition was -38.1% (inactive). As for `CC(C)(NC(=O)c1cc(Cl)c2ccccc2c1O)C(=O)O`, the figure is 2.8% (inactive); as for `CN1C(C(=O)Nc2ccccn2)=C(O)c2ccccc2S1(=O)=O`, 15.5% (inactive).
